# Measured values published in PubChem BioAssay (Tox21).
# Where “and” joins values, the source holds several entries; their conditions need not be identical. Equal entries are not always repeated. Records with an inconclusive call do not appear. Where a call stands in place of a potency, no number is given. Some compounds were tested as several samples or in several runs, with calls that do not always agree. Calls of active or inactive are those of the source. Unless noted, calls follow the shape of the dose curve; as a rule, active = well fitted curve in the direction sought with a large enough effect in the repeat runs; inconclusive = weak or mixed curves; inactive = no such curve, though single readings can be large; an effect the other way counts as inactive or inconclusive.
# Legend:
# [1] = target: Aromatase (Homo sapiens) (UniProt P11511); test: qHTS assay to identify aromatase inhibitors (AID 743083); also: series mostly up to about 70 µM; nearly all actives have a fitted effect of over 55% in size
# [2] = qHTS assay for small molecules that induce genotoxicity in human embryonic kidney cells expressing luciferase-tagged ATAD5 (AID 651632); also: nearly all actives have a fitted effect of over 15% in size
# Method in brief: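 Concentration-response screen for ATAD5 upregulation in HEK293T luciferase reporter cells; 16 hr treatment at 37C, then luminescence after 30 min with Amplite at room temperature.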
# [3] = qHTS assay for small molecule agonists of the p53 signaling pathway - cell viability (AID 651633; calls by dose curve;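 also: p53RE-bla HCT reporter cells with a stable beta-lactamase p53 reporter; series mostly up to about 83 µM; nearly all actives have a fitted effect of over 30% in size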)
# Method in brief: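 p53RE-bla cells were treated with compound for 16 hours at 37 C. Cytotoxicity was then measured as CellTiter-Glo luminescence after 30 min at room temperature.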
# [4] = qHTS assay for small molecules that induce genotoxicity in human embryonic kidney cells expressing luciferase-tagged ATAD5 - cell viability (AID 651634; calls by dose curve; also: nearly all actives have a fitted effect of over 25% in size)
# Method in brief: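 15.5 hr compound or vehicle exposure of HEK293T cells expressing luciferase-tagged ATAD5 at 37C; live-cell protease activity is read by fluorescence after 30 min of CellTiter-Fluor.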
# [5] = qHTS assay for small molecule disruptors of the mitochondrial membrane potential - cell viability (AID 720634; calls by dose curve;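 also: human HepG2 liver cancer cells; series mostly up to about 83 µM; nearly all actives have a fitted effect of over 20% in size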)
# Method in brief: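 In this qHTS format, HepG2 cells plated overnight were pinned with compound, incubated 1 hr, and assayed for ATP luminescence with CellTiter-Glo after m-MPI dye addition.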
# [6] = qHTS assay to test for compound auto fluorescence at 590 nm (red) in HepG2 cells (AID 720674)
# Method in brief: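 Seeding: 2,000 HepG2 cells/well, MEM/10% FBS, overnight 37 C. Dosing: compound vs DMSO. Incubation: 1 hr, 37 C, 5% CO2. Read: fluorescence 540 ex/590 em, Rose Bengal sodium as red reference.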
# [7] = qHTS assay to test for compound auto fluorescence at 460 nm (blue) in HEK293 cells (AID 720678)
# Method in brief: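 Blue read-out at excitation 405 nm and emission 460 nm follows overnight compound exposure of HEK293 cells at 37C in 5% CO2. Activity is given as auto fluorescence equivalency to triamterene.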
# [8] = qHTS assay to test for compound auto fluorescence at 590 nm (red) in HEK293 cells (AID 720679)
# Method in brief: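 Red channel, Ex/Em 540/590nm; signal expressed as equivalency to Rose Bengal sodium. HEK293, 2,000 cells/well, 10% dialyzed FBS; 23 nL compound pinned after 4-5 hr attachment; overnight 37C/5% CO2 before reading.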
# [9] = qHTS assay to test for compound auto fluorescence at 460 nm (blue) in HEK293 cell free culture (AID 720681)
# Method in brief: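 Compounds were added to cell-free DMEM with 10% FBS and fluorescence read directly. The blue channel used 405 nm excitation and 460 nm emission, with triamterene as the reference fluorophore.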
# [10] = qHTS assay to test for compound auto fluorescence at 535 nm (green) in HEK293 cell free culture (AID 720682)
# Method in brief: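 Using fluorescein as calibrant, autofluorescence was quantified at 485/535 nm in cell-free DMEM containing 10% FBS after pintool addition of compound or vehicle.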
# [11] = qHTS assay to identify small molecule antagonists of the glucocorticoid receptor (GR) signaling pathway - cell viability counter screen (AID 720693); also: nearly all actives have a fitted effect of over 55% in size
# [12] = qHTS assay to identify small molecule antagonists of the androgen receptor (AR) signaling pathway using the MDA cell line - cell viability counter screen (AID 743041; also: nearly all actives have a fitted effect of over 45% in size)
# Method in brief: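 Cytotoxicity counter screen: MDA-kb2 AR-luc cells, compound + R1881, 16 h, 37C, 0% CO2; CellTiter-Fluor added at 15.5 h, fluorescence read after 30 min.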
# [13] = system: thyroid hormone receptor (rat, GH3 cells); test: qHTS assay to identify small molecule agonists of the thyroid receptor (TR) signaling pathway (AID 743066; calls by dose curve)
# [14] = qHTS assay to identify small molecule antagonists of the estrogen receptor alpha (ER-alpha) signaling pathway - cell viability counter screen (AID 743074; calls by dose curve;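 also: HEK293 cells carrying ER-alpha-UAS-bla reporter stimulated with 17beta-estradiol; nearly all actives have a fitted effect of over 45% in size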)
# [15] = qHTS assay to identify small molecule antagonists of the estrogen receptor alpha (ER-alpha) signaling pathway using the BG1 cell line - cell viability counter screen (AID 743081);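 also: compound given together with 17beta-estradiol as the ER stimulus; series mostly up to about 70 µM; nearly all actives have a fitted effect of over 45% in size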
# [16] = qHTS assay to identify aromatase inhibitors - cell viability counter screen (AID 743084);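 also: cells stimulated with testosterone during compound exposure; nearly all actives have a fitted effect of over 55% in size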; also: potency is read from the fitted curve at half-maximal effect
# [17] = qHTS assay to identify small molecule that activate the aryl hydrocarbon receptor (AhR) signaling pathway - cell viability counter screen (AID 743086); also: nearly all actives have a fitted effect of over 45% in size; also: potency is read from the fitted curve at half-maximal effect
# Method in brief: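 HepG2-AhR-luc (HG2L7.5c1) cells, 4000/well, treated 24 h at 37 C with compound; viability measured as CellTiter-Fluor fluorescence after 30 min in the same wells as the luciferase read.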
# [18] = qHTS assay to identify small molecule phospholipidosis (PLD) inducers (AID 1259344; active = well fitted curve in the direction sought with a large enough effect; an effect the other way counts as inactive or inconclusive)
# Method in brief: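 Read-out is LipidTOX Red fluorescence (ex 595/em 615) imaged in HepG2 cells after 24 h compound exposure at 37 C, with Hoechst nuclear counterstain (ex 352/em 461) allowing per-cell normalisation.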
# [19] = target: Nuclear receptor subfamily 1 group I member 2 (Rattus norvegicus) (UniProt Q9R1A7); test: Rat pregnane X receptor (rPXR) activation by small molecules, qHTS assay (AID 1346983); conditions: rPXR luciferase reporter cells, One-Glo luminescence, 24 h; max activation: stronger effect = higher value; also: nearly all actives have a fitted effect of over 20% in size
# Method in brief: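 Cell-based rPXR activation assay: rPXR cells, 2,000 per well, rested 5hr at 37 C, then exposed to compounds in DMSO for 24 hr at 37 C. Luciferase activity read by One-Glo luminescence after 30 min at room temperature.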
# [20] = target: Nuclear receptor subfamily 1 group I member 2 (Homo sapiens) (UniProt O75469); test: CYP3A4 induction through human pregnane X receptor (PXR) by small molecules, qHTS assay (AID 1346984); also: nearly all actives have a fitted effect of over 40% in size
# Method in brief: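 After 24 h at 37C with compound, DPX-2 cells (HepG2, co-transfected PXR response element and CYP3A4 promoter-luciferase) got 3uM final P450-Glo Luciferin-IPA for 3 h; One-Glo luminescence followed.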
# Nuclear receptor subfamily 1 group I member 2 (Rattus norvegicus), sequence (Q9R1A7 whole entry, looked up): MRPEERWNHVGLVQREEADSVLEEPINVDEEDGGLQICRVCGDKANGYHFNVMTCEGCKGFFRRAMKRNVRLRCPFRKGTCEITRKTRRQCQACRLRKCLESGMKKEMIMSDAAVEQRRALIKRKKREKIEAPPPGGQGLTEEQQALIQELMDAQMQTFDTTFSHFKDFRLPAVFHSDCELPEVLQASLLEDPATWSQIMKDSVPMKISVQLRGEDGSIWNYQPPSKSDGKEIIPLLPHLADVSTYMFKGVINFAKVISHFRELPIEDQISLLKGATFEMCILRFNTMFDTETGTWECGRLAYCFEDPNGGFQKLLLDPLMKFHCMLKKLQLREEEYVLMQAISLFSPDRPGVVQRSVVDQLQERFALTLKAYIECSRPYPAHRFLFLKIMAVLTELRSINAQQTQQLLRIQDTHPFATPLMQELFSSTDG
# Aromatase (Homo sapiens), sequence (P11511 whole entry, looked up): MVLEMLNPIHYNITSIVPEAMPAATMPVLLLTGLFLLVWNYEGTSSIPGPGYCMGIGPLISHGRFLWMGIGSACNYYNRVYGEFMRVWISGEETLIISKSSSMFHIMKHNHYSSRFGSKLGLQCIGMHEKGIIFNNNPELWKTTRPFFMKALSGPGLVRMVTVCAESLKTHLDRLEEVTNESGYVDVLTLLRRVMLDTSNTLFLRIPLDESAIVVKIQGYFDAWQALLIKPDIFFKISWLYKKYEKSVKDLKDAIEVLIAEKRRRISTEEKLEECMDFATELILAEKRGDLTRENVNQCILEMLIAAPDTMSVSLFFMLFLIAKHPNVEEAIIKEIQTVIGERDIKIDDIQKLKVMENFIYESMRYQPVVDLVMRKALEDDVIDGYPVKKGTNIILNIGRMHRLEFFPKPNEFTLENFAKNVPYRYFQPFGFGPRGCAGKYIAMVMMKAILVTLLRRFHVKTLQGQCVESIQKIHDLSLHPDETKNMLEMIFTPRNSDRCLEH
Compound,Potency [1],Potency [2],Potency [3],Potency [4],Potency [5],outcome [6],Potency [7],outcome [8],Potency [9],Potency [10],Potency [11],Potency [12],Potency [13],Potency [14],Potency [15],Potency [16],Potency [17],Potency [18],max activation [19],Potency [20]
Cc1ccc([N+](=O)[O-])cc1N,inactive,–,–,–,–,–,–,–,–,–,–,–,–,–,–,–,–,–,–,–
Cc1ccccc1-n1c(C)nc2ccccc2c1=O,inactive,inactive,inactive,inactive,inactive,inactive,inactive,inactive,inactive,inactive,inactive,inactive,inactive,inactive,inactive,inactive and 24.1 µM (active),inactive and 24.1 µM (active),inactive,9.97% (inactive),inactive
Clc1ccc2c(c1)C(c1ccccc1)=NCc1nncn1-2,inactive,inactive,inactive,inactive,inactive,inactive,inactive,inactive,inactive,inactive,inactive,inactive,inactive,inactive,inactive,inactive,inactive,inactive,-10.5% (inactive),inactive
C[C@@H](CO)NC(=O)[C@@H]1C=C2c3cccc4[nH]cc(c34)C[C@H]2N(C)C1,inactive,inactive,inactive,inactive,inactive,inactive,inactive,inactive,inactive,inactive,inactive,inactive,inactive,inactive,inactive,inactive,–,inactive,-0.825% (inactive),inactive
CC[N+](C)(CC)CCOC(=O)C(O)(c1ccccc1)c1ccccc1,inactive,inactive,inactive,inactive,inactive,inactive,inactive,inactive,inactive,inactive,inactive,inactive,inactive,inactive,inactive,inactive,inactive,inactive,-2.16% (inactive),inactive
CC(=O)OCC(=O)[C@H]1CC[C@H]2[C@@H]3CC[C@H]4C[C@H](O)CC[C@]4(C)[C@H]3C(=O)C[C@]12C,inactive,inactive,inactive,inactive,inactive,inactive,inactive,inactive,inactive,inactive,inactive,inactive,inactive,inactive,inactive,inactive,inactive,inactive,-0.613% (inactive),inactive
CCC(=O)O[C@]1(c2ccccc2)CCN(C)C[C@H]1C,inactive,inactive,inactive,inactive,inactive,inactive,inactive,inactive,inactive,inactive,inactive,inactive,inactive,inactive,inactive,inactive,inactive,inactive,-0.104% (inactive),inactive
COc1ccc2c3c1O[C@H]1[C@@H](O)C=C[C@H]4[C@@H](C2)NCC[C@@]341,inactive,inactive,inactive,inactive,inactive,inactive,inactive,inactive,inactive,inactive,inactive,inactive,inactive,inactive,inactive,inactive,inactive,inactive,-0.689% (inactive),inactive
CCC(N)Cc1c[nH]c2ccccc12 (stereo not drawn),inactive,inactive,inactive,inactive,inactive,inactive,inactive,inactive,inactive,inactive,inactive,inactive,inactive,inactive,–,inactive,inactive,inactive,-0.551% (inactive),inactive
C[C@]12CC[C@H]3[C@@H](CCC4=C(O)C(=O)CC[C@@H]43)[C@@H]1CC[C@@H]2OC(=O)CCC1CCCC1,inactive,inactive,inactive,inactive,inactive,inactive,inactive,inactive,inactive,inactive,inactive,inactive,inactive,inactive,inactive,inactive,inactive,inactive,-2.22% (inactive),inactive
CCCCNCC(O)c1ccc(O)cc1 (stereo not drawn),–,inactive,inactive,inactive,inactive,inactive,inactive,inactive,inactive,inactive,inactive,inactive,inactive,inactive,inactive,–,inactive,inactive,-0.163% (inactive),inactive
[S]=[Sb](=[S])[S][Sb](=[S])=[S],inactive,inactive,inactive,inactive,inactive,inactive,inactive,inactive,inactive,inactive,inactive,inactive,inactive,inactive,inactive,inactive,inactive,inactive,-0.774% (inactive),inactive
C[C@@H](Cc1ccccc1)N(C)C,inactive,inactive,inactive,inactive,inactive,inactive,inactive,inactive,inactive,inactive,inactive,inactive,inactive,inactive,inactive,inactive,inactive,inactive,-2.61% (inactive),inactive
CC(C)(C)c1ccc(O)cc1,–,–,–,–,–,inactive,inactive,inactive,inactive,inactive,–,–,–,–,–,–,–,inactive,–,–
CC(Cc1ccccc1)NC=O (stereo not drawn),inactive,inactive,inactive,inactive,inactive,inactive,inactive,inactive,inactive,inactive,inactive,inactive,inactive,inactive,inactive,inactive,inactive,inactive,0.0916% (inactive),inactive
